Assay outcomes (PubChem BioAssay)
Hits are enriched below; roughly 13% of the tested compounds scored in any of these assays.
Cycloheximide cs: counter-screen for Shiga toxin inhibitors: cycloheximide protein synthesis inhibition | cell reporter, cycloheximide protein synthesis inhibition counterscreen | hit rate 12% among 300,000 | max response, %; in the data active means max response mostly above about 13%, no sharp cut-off; inactive means mostly below about 14%; further: read at 38.3 µM for the half of the compounds with a filed dose
Marburg entry inh: inhibitors of Marburg virus binding or cell entry | Marburg virus pseudotyped entry inhibition, cell reporter | Potency, µM (doses to about 37.8 µM), actives largely listed as inhibitors | hit rate 1.8% among 300,000 | AID 540276; calls by dose curve; tested in HEK293 cells
Shiga toxin inh: Shiga toxin inhibition; inhibition, % at 38.7 µM; hit rate 9.2% among 290,000; Vero cells, Shiga toxin protein synthesis inhibition reporter; in the data active means inhibition mostly above about 28%, no sharp cut-off; inactive means mostly below about 43%
FMDV antiviral: blocks foot and mouth disease virus; FMDV antiviral cell-based qHTS; Potency, µM (series often up to 57.9 µM), actives largely listed as inhibitors; hit rate 1.2% among 410,000; calls by dose curve; tested in HEK293T cells; further: read-out not given here; nearly all actives have a fitted effect of over 45% in size
LASV entry inh: inhibitors of Lassa virus binding or cell entry; Lassa virus pseudotype entry inhibition, cell reporter; Potency, µM (top dose mostly 37.9 µM), actives largely listed as inhibitors; hit rate 1.2% among 300,000; calls by dose curve; tested in HEK293 cells; further: nearly all actives have a fitted effect of over 50% in size
HCV inh: inhibitors of hepatitis C virus infection; Huh7.5.1 HCVcc-Cre infection, luciferase reporter, 44 h; Potency, µM (series often up to 41.8 µM), most hits filed as inhibitors; AID 651820; hit rate 3.4% among 340,000; active means well fitted inhibition curve with a large enough effect; inconclusive means small, poorly fitted or top-dose-only effect, or another doubt; inactive means no such curve, though single readings can be large or run the other way
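After 44 h co-culture of compound, cells and HCVcc-Cre (~0.5 moi), substrate is added for 15 min at room temperature and luciferase measured over 15 sec. Cells were seeded at 1,000/well and pre-cultured 4 h.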
Of the large screens only hits and unclear results are named; the others gave an inactive call; ! = a repeat was not active.

CCOC(=O)N1CCN(C(=O)COc2ccc(Cl)c(C)c2)CC1	LASV entry inh inconclusive
O=C1NC(=O)N(Cc2ccco2)C(=O)/C1=C/c1ccc(-c2cccc([N+](=O)[O-])c2)o1	FMDV antiviral 32µM
O=C(c1ccccc1)N1N=C(C(F)(F)F)CC1(O)c1ccc(F)cc1 (stereo not given)	Cycloheximide cs 25.1, Shiga toxin inh 58.8
O=C(Nc1nnc(C2CCCO2)s1)c1ccc(Br)cc1 (stereo not given)	Cycloheximide cs 20, LASV entry inh inconclusive
Nc1ccc2nc(CCc3ccccc3)[nH]c2c1	Cycloheximide cs 71, Marburg entry inh inconclusive, Shiga toxin inh 22, LASV entry inh inconclusive, HCV inh inconclusive
Cc1cccc(-c2cc(NC(=O)C(C)(C)C)n(-c3ccccc3)n2)c1	none (no result: Cycloheximide cs, Marburg entry inh, Shiga toxin inh, HCV inh)
O=c1ccc2ccccc2c2ccccc12	FMDV antiviral 12.6µM (no result: Cycloheximide cs, Marburg entry inh, Shiga toxin inh, LASV entry inh, HCV inh)
CCCn1c(/N=C/c2ccccc2O)nc2ccccc21	Marburg entry inh inconclusive
Cc1cccc2nc(CSc3ccccc3N)cn12	LASV entry inh inconclusive (no result: Cycloheximide cs, Shiga toxin inh)
Oc1ccc(/C(Cc2ccccn2)=N\Nc2ccccc2)c(O)c1	Marburg entry inh 8.9µM, FMDV antiviral inconclusive, LASV entry inh inconclusive
O=c1c2ccccc2nc2sc(Nc3ccc(F)cc3)nn12	none (no result: Cycloheximide cs, Marburg entry inh, Shiga toxin inh, LASV entry inh, HCV inh)
COc1cc(NC(=S)NC(C)=O)ccc1NC(=O)C(C)C	Cycloheximide cs 25.1, Shiga toxin inh 61.2, HCV inh inconclusive
CC(C)c1cc(C(=O)Nc2ccc3c(c2)OCO3)no1	Cycloheximide cs 30, Shiga toxin inh 55 (no result: Marburg entry inh, LASV entry inh)
Cc1oc2cc3oc(=O)c(CC(=O)NCc4ccccc4)c(C)c3cc2c1C	none (no result: Cycloheximide cs, Shiga toxin inh, HCV inh)
Cc1c(OCC(=O)N2CCC(C(N)=O)CC2)ccc2c1oc(=O)c1ccccc12	none (no result: Marburg entry inh, LASV entry inh)
CC1=CC(=O)C(C(C)C)=C/C1=N/OC(=O)c1cccc([N+](=O)[O-])c1	none (no result: FMDV antiviral)
COc1cc(N)ccc1NC(=O)c1cccs1	Cycloheximide cs 13.2, Marburg entry inh inconclusive, HCV inh inconclusive
Clc1ccc(-c2ccc(CNCC3CCCO3)o2)cc1 (stereo not given)	Cycloheximide cs 35.1, Marburg entry inh inconclusive, Shiga toxin inh 96.5, LASV entry inh inconclusive
O=C(NCC1CCCO1)c1ccc2nc(N3CCCCC3)sc2c1 (stereo not given)	Cycloheximide cs 51.1, Shiga toxin inh 88.0
COc1ccc2c(c1)CCc1cc(C(=O)N3CCN(c4ccc(N5CCOCC5)nn4)CC3)sc1-2	FMDV antiviral inconclusive, HCV inh 10µM (no result: Marburg entry inh, LASV entry inh)
COc1ccc(C(=O)NCCCCCCNC(=O)c2ccc(OC)cc2)cc1	Cycloheximide cs 16.3, LASV entry inh inconclusive
O=C(c1cc(Sc2cccc(Cl)c2)nc2ccccc12)N1CCN(c2ccccn2)CC1	Marburg entry inh inconclusive, LASV entry inh inconclusive, HCV inh 10µM
Cc1csc(NC(=O)[C@@H](NC(=O)c2ccccc2)C(C)C)n1	none
CSCC[C@@H](C(=O)Nc1ccc2c(c1)OCCO2)N1Cc2ccccc2C1=O	Cycloheximide cs 27.3 (no result: Marburg entry inh, LASV entry inh)
O=C(Nc1ccc(-c2nnn(CC(=O)N3CCN(C(=O)c4ccco4)CC3)n2)cc1)c1ccc(F)cc1	HCV inh 10µM (no result: Marburg entry inh, LASV entry inh)
COc1ccc(Nc2nc(N)nc(CSC(=S)N3CCN(c4ccccc4)CC3)n2)cc1	Marburg entry inh inconclusive, LASV entry inh inconclusive, HCV inh inconclusive
C/C(=N\NC(=O)c1ccncc1)c1c(O)n(-c2ccccc2)c(=O)[nH]c1=O	FMDV antiviral inconclusive (no result: Marburg entry inh, LASV entry inh)
CCC1CN(C(=O)Nc2ccc(C)cc2)c2cc(C)ccc2O1 (stereo not given)	Cycloheximide cs 12, Marburg entry inh 11µM, LASV entry inh inconclusive, HCV inh inconclusive
O=C(Nc1ccc(O)c(-c2nc3ccccc3s2)c1)c1cccs1	HCV inh inconclusive
Cc1ccc(S(=O)(=O)N(C)c2ccc(OCC(=O)Nc3cc(C(=O)O)ccc3Cl)cc2)cc1	none (no result: Cycloheximide cs, Marburg entry inh, Shiga toxin inh, LASV entry inh)
CCC(NC(=O)c1ccccc1NC(=O)c1ccc(OC)cc1)C(=O)N1CCCC1 (stereo not given)	Cycloheximide cs 46, Shiga toxin inh 34
O=c1c2ccccc2c(-c2n[nH]c(=S)o2)nn1Cc1ccccc1	none
COc1ccc(-n2nc3cc(C)c(N)c(Br)c3n2)cc1	Cycloheximide cs 62.6, Marburg entry inh inconclusive, Shiga toxin inh 127.6, HCV inh inconclusive
CC(C)(C)c1csc(Sc2ccc([N+](=O)[O-])cn2)n1	Cycloheximide cs 23, Marburg entry inh inconclusive, Shiga toxin inh 50, LASV entry inh inconclusive, HCV inh inconclusive
S=C(Cc1ccccc1)NCCc1ccccc1	none (no result: Cycloheximide cs, Marburg entry inh, Shiga toxin inh, LASV entry inh)
O=C(Cc1ccccc1)Nc1ccc(SC(F)F)cc1	Cycloheximide cs 41, HCV inh inconclusive
COc1cc(C(=O)NCCc2ccccc2)ccc1OCC(=O)N1CCOCC1	none (no result: Cycloheximide cs, Marburg entry inh, Shiga toxin inh, LASV entry inh)
CC1CN(S(=O)(=O)c2cc(C(=O)NCCCN3CCCC3=O)ccc2Cl)CC(C)O1 (stereo not given)	Marburg entry inh 2.2µM, FMDV antiviral inconclusive (no result: Cycloheximide cs, Shiga toxin inh)
Cc1cccc(NC(=O)C2CCCN(S(=O)(=O)c3ccc4c(c3)CCCC(=O)N4)C2)c1 (stereo not given)	FMDV antiviral inconclusive (no result: Cycloheximide cs, Marburg entry inh, Shiga toxin inh, HCV inh)
COc1ccccc1C(=O)O/N=C(/c1ccncc1)c1ccc([N+](=O)[O-])cc1	LASV entry inh inconclusive
O=C1NC[C@H](CCCCN2C[C@H](Cc3ccccc3)N(CCc3ccccc3)C(=O)C2=O)N(CC2CCCCC2)C1=O	none (no result: Cycloheximide cs, Marburg entry inh, Shiga toxin inh, LASV entry inh, HCV inh)
O=C(c1ccco1)N1CCN(C(=O)c2cc(-c3ccccc3)nc3ccccc23)CC1	Cycloheximide cs 19, Marburg entry inh inconclusive, LASV entry inh inconclusive
Fc1ccc(F)c(C2=NNC(=NCC3CCCO3)SC2)c1 (stereo not given)	Cycloheximide cs 33.0, Shiga toxin inh 131.2 (no result: Marburg entry inh, LASV entry inh)
O=C(c1cc(-c2ccccc2)nc2ccccc12)N1CCCC1	Marburg entry inh inconclusive
CCCC1NC(=S)N(C2CCCCC2)C1=O (stereo not given)	none
CC12CC3CC(C)(C1)CC(CN)(C3)C2	Marburg entry inh inconclusive, LASV entry inh inconclusive
CCOC(=O)C1(Cc2cccc(Cl)c2)CCCN(C(=O)c2ccc(COC)s2)C1 (stereo not given)	Cycloheximide cs 20, LASV entry inh inconclusive
Cc1cc(N2CCOCC2)nc2ccc(NC(=O)CCC(=O)N3CCN(c4ccccc4F)CC3)cc12	Cycloheximide cs 22, Marburg entry inh inconclusive, LASV entry inh inconclusive, HCV inh 22µM
Cc1ccc(-n2ccn(CC(=O)NCCc3ccccc3)c(=O)c2=O)cc1C	Cycloheximide cs 33 (no result: Marburg entry inh)
Cc1cccc(S(=O)(=O)N2CCCc3ccccc32)c1	none (no result: Marburg entry inh, LASV entry inh)
O=C(Nc1cccc2ccccc12)c1ccc(OC(=S)N2CCOCC2)cc1	Cycloheximide cs 54.9, Marburg entry inh 2.59µM, Shiga toxin inh 103.3, LASV entry inh 1.46µM, HCV inh inconclusive (no result: FMDV antiviral)
CC(=O)CCc1ccc(OCCCOc2cccc3cccnc23)cc1	Cycloheximide cs 28.7, Shiga toxin inh 45.6, HCV inh inconclusive (no result: Marburg entry inh, LASV entry inh)
CCc1cc2c(N3CCN(c4ccccc4)CC3)ncnc2s1	Marburg entry inh inconclusive, FMDV antiviral 25.1µM, LASV entry inh inconclusive, HCV inh 8.91µM
Cc1ccc(-c2nnn(CC(=O)N(c3cccc(F)c3)C(C(=O)NC3CCCC3)c3ccco3)n2)o1 (stereo not given)	Marburg entry inh inconclusive
Cn1cnc2cc(OC(=O)c3ccccc3)ccc21	Cycloheximide cs 48.5, Shiga toxin inh 107.9 (no result: FMDV antiviral)
Cc1ccccc1NC(=S)N/N=C1\CC(C)(C)Oc2ccc(O)cc21	Marburg entry inh inconclusive, LASV entry inh inconclusive, HCV inh inconclusive
O=[N+]([O-])c1ccc(NCc2ccccn2)nc1	Cycloheximide cs 16, Marburg entry inh inconclusive, Shiga toxin inh 47, LASV entry inh inconclusive
CCN1CCc2c(sc(NC(=O)c3ccc(S(=O)(=O)N(CC)c4ccccc4)cc3)c2C(N)=O)C1	Marburg entry inh inconclusive, FMDV antiviral 25µM, LASV entry inh inconclusive, HCV inh inconclusive
O=C(O)c1ccc(COc2ccc(CO)cc2Cl)cc1	Cycloheximide cs 29, Marburg entry inh inconclusive, Shiga toxin inh 72 (no result: FMDV antiviral)
